# Bioassay records as filed in PubChem.
# NSD2 HMT inh: NSD2 histone methyltransferase inhibitors, primary screen, biochemical, AlphaScreen, single concentration, set 2; Histone-lysine N-methyltransferase NSD2 (Homo sapiens), O96028; NSD2 peptide methylation, 120 min; inhibition, % at 12.5 µM; 310,000 compounds, 0.54% hits; AID 743445, 2014; in the data active means inhibition above about 50%
# Target sequence (O96028 whole entry, looked up): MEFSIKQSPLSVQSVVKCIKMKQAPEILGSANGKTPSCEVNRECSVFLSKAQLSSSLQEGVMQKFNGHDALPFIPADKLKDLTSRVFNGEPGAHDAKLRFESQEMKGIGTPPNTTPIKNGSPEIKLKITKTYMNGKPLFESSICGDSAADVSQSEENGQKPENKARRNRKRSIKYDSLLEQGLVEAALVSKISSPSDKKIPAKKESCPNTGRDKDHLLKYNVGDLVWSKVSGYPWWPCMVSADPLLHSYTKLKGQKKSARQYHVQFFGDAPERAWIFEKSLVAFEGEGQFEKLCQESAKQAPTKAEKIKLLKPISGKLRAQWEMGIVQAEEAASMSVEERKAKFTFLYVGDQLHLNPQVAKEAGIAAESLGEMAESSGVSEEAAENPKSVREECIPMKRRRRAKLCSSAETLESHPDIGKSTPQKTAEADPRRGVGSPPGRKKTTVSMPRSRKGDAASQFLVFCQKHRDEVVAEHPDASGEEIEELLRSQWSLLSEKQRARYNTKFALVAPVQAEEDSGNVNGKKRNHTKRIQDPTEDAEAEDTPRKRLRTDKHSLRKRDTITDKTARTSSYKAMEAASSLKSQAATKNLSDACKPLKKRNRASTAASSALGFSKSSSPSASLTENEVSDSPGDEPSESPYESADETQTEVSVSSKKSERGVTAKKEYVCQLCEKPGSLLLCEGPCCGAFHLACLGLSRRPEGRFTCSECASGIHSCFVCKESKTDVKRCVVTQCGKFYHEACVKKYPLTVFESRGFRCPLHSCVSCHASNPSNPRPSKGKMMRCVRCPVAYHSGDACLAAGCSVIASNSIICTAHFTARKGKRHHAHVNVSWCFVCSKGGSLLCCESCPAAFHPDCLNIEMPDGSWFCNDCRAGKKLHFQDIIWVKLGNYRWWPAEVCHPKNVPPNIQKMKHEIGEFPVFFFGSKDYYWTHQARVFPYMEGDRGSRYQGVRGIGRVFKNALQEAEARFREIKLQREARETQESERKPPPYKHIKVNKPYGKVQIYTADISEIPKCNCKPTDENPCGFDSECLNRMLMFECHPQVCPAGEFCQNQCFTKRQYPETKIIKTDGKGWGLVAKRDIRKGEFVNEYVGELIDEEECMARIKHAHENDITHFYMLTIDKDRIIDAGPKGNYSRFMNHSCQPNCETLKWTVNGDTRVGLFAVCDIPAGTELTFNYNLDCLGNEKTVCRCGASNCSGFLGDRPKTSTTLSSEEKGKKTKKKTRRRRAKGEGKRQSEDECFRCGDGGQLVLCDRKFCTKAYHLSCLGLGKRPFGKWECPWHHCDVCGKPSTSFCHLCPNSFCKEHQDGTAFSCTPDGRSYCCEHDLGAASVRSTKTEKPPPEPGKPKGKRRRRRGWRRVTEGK
# Env fusion inh: inhibitors of HIV-1 Env-driven cell-cell fusion, primary screen, HeLa-JRFL effector, CEM21 target cells, luciferase; inhibition, % at 12.3 µM; 360,000 compounds, 1.1% hits;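 active means mean replicate inhibition score of at least 50 and every replicate individually at or above 50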;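 further: 0% = plate neutral controls and 100% = maraviroc near 300 nM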
# LMP1 NFkB inh: EBV LMP1-driven NF-kappaB luciferase reporter inhibitors, primary screen, cell-based, luminescence, single point. 350,000 compounds, 0.69% hits. inhibition, % at 12.5 µM. LMP1-induced NF-kappaB luciferase reporter cells. AID 504558, 2011; in the data active means inhibition above about 41%;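 further: 0% = neutral control wells and 100% = reference inhibitor control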
# Shn3 inh set2: reduction of Shn3 3'UTR firefly luciferase signal, primary screen, Schnurri-3 inhibitor project, cell-based, Clone20 osteoblasts, set 2; Clone20 osteoblast Shn3 3'UTR firefly luciferase, 24 h; inhibition, % at 12.5 µM; 360,000 compounds, 0.52% hits; AID 588674, 2011;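 active means mean inhibition of at least 75% with every replicate also reaching 75%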;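 further: 0% = median of neutral control wells and 100% = pilot-screen positive control compound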
# N-glyco inh: increase of ERlucT glycosylation luciferase signal, primary screen, N-linked glycosylation inhibitor project, D54 ERlucT cells, luminescence, set 2 | D54 ERlucT glycosylation luciferase reporter, 24 h; percent of 100 nM tunicamycin response | reporter increase, % at 12.5 µM | 360,000 compounds, 0.23% hits;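 active means mean luciferase reporter signal, scaled so untreated is 0 and the glycosylation-blocking control 100, at or above a set limit in every replicate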;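 further: luciferase carries N-glycosylation sites so blocking glycosylation raises the light; 0% = median of neutral control wells and 100% = median of 100 nM tunicamycin wells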
# PAX8 reporter: inhibitors of PAX8-driven TPO luciferase reporter, primary screen, RMG-I cells, single concentration; SteadyGlo, 24 h; inhibition, % at 12.6 µM; 360,000 compounds, 1.2% hits; AID 652154, 2013;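 active means mean replicate inhibition at least 60% with every replicate also reaching 60%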;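 further: luciferase light reporting Pax8 driven TPO promoter activity; plate controls were median of neutral control wells for no effect and mitoxantrone controls for full effect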
# Alpha artifact: AlphaScreen signal interference with preloaded methylated product, dose response, artefact control for NSD2 inhibitor project, biochemical, cherry-picked samples. shares compounds with NSD2 HMT inh. AC35, µM (top dose mostly 10 µM), inactives show at the highest dose activity change, negative = signal loss. AlphaScreen artifact counterscreen, preloaded methylated H4 peptide. 1,500 compounds, 9.4% hits. AID 1053174, 2014; call rule not given here
# * marks the source's active call; other numbers are inactive results; . = no result given; [ ] = another dose, or the depositor's remark. This is a sample that favours compounds with a hit; in the whole collection about 2.8% have one here.
SMILES,NSD2 HMT inh,Env fusion inh,LMP1 NFkB inh,Shn3 inh set2,N-glyco inh,PAX8 reporter,Alpha artifact
COc1ccc(S(=O)(=O)Nc2ccc3c(c2)C(=O)N([C@@H](C)CO)C[C@H](C)[C@@H](CN(C)Cc2ccncc2)OCCCC[C@@H](C)O3)cc1,.,-12[16.7 µM],.,.,.,-13,.
Cc1ccc(S(=O)(=O)N[C@@H]2CC[C@@H](CCNC(=O)C3CCOCC3)O[C@H]2CO)cc1,.,10[16.7 µM],.,.,.,11,.
C[C@@H]1CN([C@@H](C)CO)C(=O)c2cc(C3=CCCCC3)cnc2O[C@H]1CN(C)Cc1cccnc1,.,-15[16.7 µM],.,.,.,9,.
Cc1noc(C)c1NC(=O)Nc1ccc2c(c1)C(=O)N([C@@H](C)CO)C[C@@H](C)[C@@H](CN(C)C(=O)Nc1ccc(F)cc1)OCCCC[C@@H](C)O2,.,-13[16.7 µM],.,.,.,16,.
COc1ccc(-c2ccc(C(c3c(C)[nH][nH]c3=O)c3c(C)[nH][nH]c3=O)o2)c([N+](=O)[O-])c1,124*,-35,3,-13,34*,10,-3%
COc1ccc(C#Cc2ccc([C@@H]3[C@H]4CN(C(=O)Nc5cccc(F)c5)CCCCN4[C@H]3CO)cc2)cc1,.,.,.,.,.,15,.
Cc1ccc(-n2nc3c(N4CCC(C(=O)NCc5ccccc5C)CC4)nnc(C)c3c2C)cc1,-3,.,2,32,-16,.,.
CNC[C@H]1Oc2cc(-c3cccnc3)ccc2S(=O)(=O)N([C@@H](C)CO)C[C@@H]1C,.,-18[16.7 µM],.,.,.,-16,.
O=C(O)COc1ccc(/C=C/C(=O)c2ccc3ccccc3c2)cc1,88*,.,1,0,3,.,-5%
CCc1nc(N2[C@H](C#N)[C@@H](c3ccccc3-c3ccccc3F)[C@@H]2CO)sc1C,.,.,.,.,.,-2,.
COc1cc(OC)c(C(=O)OC(C)C(=O)NCc2ccc3c(c2)OCO3)cc1OC (stereo not drawn),76*,-12,4,-1,3,4,-4%
S=C(Nc1ccc2nsnc2c1)N1CCCC1,141*,-20,-16,-16,1,-93,6%
CCCN1C[C@@H](C)[C@@H](OC)CN(C)C(=O)c2cc(NC(=O)NC3CCCCC3)ccc2OC[C@@H]1C,.,.,.,.,.,-7,.
O=C(/C=C/c1ccco1)Nc1ccccc1C(=O)O,73*,-51,-17,-63,-6,-106,-2%
Nc1ccn([C@H]2C[C@H](O)[C@@H](CO)O2)c(=O)n1,.,-5,4,-15,1,17,.
O=C(O)c1[nH]c2ccccc2c1C(c1cc(Cl)cc([N+](=O)[O-])c1O)c1c(C(=O)O)[nH]c2ccccc12,55*,3,-19,-1,1,29,-20%
CCC(=O)N1[C@@H]2c3ccc(-c4ccncc4)c(=O)n3C[C@H]1[C@H](CO)[C@H]2C(=O)NC1Cc2ccccc2C1,.,-11[16.7 µM],.,.,.,-11,.
COc1ccc(N=c2scc(C)n2CCCN2CCCC2=O)cc1,151*,11,-6,13,-1,-14,2%
C[C@@H]1CN([C@H](C)CO)C(=O)Cc2cc(NC(=O)NC3CCCCC3)ccc2O[C@@H]1CN(C)Cc1ccc(-c2ccccc2)cc1,.,11[16.7 µM],.,.,.,23,.
Cc1csc(N/N=C/c2c(F)cccc2Cl)n1,12,-46,-18,-46,2,-1,.
O=C(O)C1CC(c2ccccc2F)=NO1 (stereo not drawn),108*,-89,4,2,0,12,-7%
NS(=O)(=O)c1ccc(N=Nc2ccc(=O)[nH]c2O)cc1,110*,-41,7,11,2,-2,-6%
CO[C@@H]1CN(C)C(=O)c2ccc(NS(=O)(=O)c3ccccc3Cl)cc2OC[C@H](C)NC[C@H]1C,.,30[16.7 µM],.,.,.,.,.
C[C@H]1CCCCO[C@@H](CN(C)C(=O)Nc2ccc(C(F)(F)F)cc2)[C@@H](C)CN([C@@H](C)CO)C(=O)c2cc(NC(=O)Nc3ccc4c(c3)OCO4)ccc2O1,.,35[16.7 µM],.,.,.,1,.
Oc1ccc(/C=N/N=C(c2ccccc2)c2ccccc2)c(O)c1O,76*,-9,5,-23,0,0,4.2µM*
SMILES,NSD2 HMT inh,Env fusion inh,LMP1 NFkB inh,Shn3 inh set2,N-glyco inh,PAX8 reporter,Alpha artifact
COc1ccc(NC(=O)N(C)C[C@@H]2Oc3ccc(NS(=O)(=O)c4ccc(C)cc4)cc3CC(=O)N([C@H](C)CO)C[C@@H]2C)cc1,.,-4[16.7 µM],.,.,.,12,.
Cc1nc2ccc(S(=O)(=O)N3CCCCC3)cc2s1,51*,-5,1,16,-5,-21,-1%
CCCNC(=O)N1[C@H](CO)[C@@H]2c3ccccc3N(C(=O)Nc3ccccc3)C[C@@H]21,.,.,.,.,.,8,.
O=C(COC(=O)c1ccc([N+](=O)[O-])s1)Nc1ncc(C(F)(F)F)cc1Cl,75*,-12,5,-6,-1,19,0%
CN(C1=C(N2CCOCC2)C(=O)c2ccccc2C1=O)c1ccccc1,76*,24,8,6,5,-2,2.9µM*
CCN(CC)CCNS(=O)(=O)c1ccc2c3c(cccc13)C(=O)N2,55*,-7,-3,-9,4,13,1%
Cc1ccc(C(=O)Nc2ccc(Cl)cc2C(F)(F)F)c(Cl)c1,188*,-40,-27,-43,0,-87,1%
CC[n+]1c(C)sc2c3ccsc3ccc21,1,-4,2,-9,5,15,.
CC(C)NC(=O)N(C)C[C@H]1Oc2ccc(NC(=O)Cc3cn(C)c4ccccc34)cc2CC(=O)N([C@H](C)CO)C[C@@H]1C,.,-7[16.7 µM],.,.,.,3,.
O=c1c2cnn(-c3ccccc3)c2nc(-c2ccco2)n1-c1ccccc1,115*,46,6,9,4,.,-4%
Nc1ccc2nn(-c3cc([N+](=O)[O-])ccc3O)nc2c1,79*,-29,-5,-25,1,-10,-1%
CC(/C=N/n1c(-c2ccc(Cl)cc2)n[nH]c1=S)=C\c1ccco1,4,-1,3,8,3,3,.
Cc1cc2c(OCC(O)CNC3CCCCC3)cccc2[nH]1 (stereo not drawn),54*,-9,-8,8,-1,-16,-2%
CC1=C/C(=N\OS(=O)(=O)c2ccccc2)C(C)=CC1=O,-4,.,9,93*,9,.,.
CC1CCCN(S(=O)(=O)c2ccc(NC(=O)CN3CCN(C)CC3)cc2)C1 (stereo not drawn),90*,9,-7,1,-4,.,0%
N#Cc1c(N)n(-c2ccc(C(=O)O)cc2)c2nc3ccccc3nc12,74*,-3,-20,-52,7,11,-6%
COc1cc(NCCCCC(C)N)c2nccc(C)c2c1 (stereo not drawn),129*,4,-2,1,-1,37,-11%
